Assay outcomes deposited in PubChem BioAssay by several laboratories.
In the library only some 2.6% were active in any assay of this set; here they are far more common.
CF NFkB block = cystic fibrosis NF-kB activation inhibition; actives 0.86% (n = 360,000); KKLEB NF-kB-GFP reporter, PAF-induced, GFP fluorescence overnight; inhibition, % at 5 µM;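 active means at least 50% inhibition at 5 µM, scaled per plate between neutral and stimulator controls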;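 further: PAF is a Pseudomonas aeruginosa culture filtrate used as stimulus; plate controls were PAF-stimulated DMSO wells for no effect and unstimulated DMSO wells for full effect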
Shn3 3UTR inh = Schnurri-3 reporter inhibition in Clone20 osteoblasts; Clone20 osteoblast Shn3 3'UTR firefly luciferase, 24 h; inhibition, % at 12.5 µM; actives 0.52% (n = 360,000);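 active means mean inhibition of at least 75% with every replicate also reaching 75%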;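 further: 0% = median of neutral control wells and 100% = pilot-screen positive control compound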
KKLEB tox = counter-screen for CF NF-kB inhibitors: cytotoxicity; KKLEB CF airway cells viability, ATPlite luminescence, overnight; hits give low values; cells stimulated with P. aeruginosa culture filtrate; activity change (cytotoxicity), % at 5 µM; actives 0.36% (n = 360,000);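 active means corrected activity change at or below -50% at 5 µM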
Peg3 prom inh = Peg3 promoter activity inhibition; HeLa PEG-Prom luciferase reporter, luminescence, overnight; actives 1.7% (n = 360,000); AID 588405; inhibition, % at 20 µM;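 active means inhibition of at least 50% at 20 µM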
HIF-2a inh = inhibitors of HIF-2a. 786-0 RCC cells HIF-2a reporter, luciferase luminescence, overnight. inhibition, % at 18.8 µM. actives 0.72% (n = 360,000). AID 624352;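 active means inhibition of the luminescence signal of 40% or more relative to plate controls, in a single-dose primary screen at 18.75 µM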
An asterisk follows results filed as active.

SMILES | CF NFkB block | Shn3 3UTR inh | KKLEB tox | Peg3 prom inh | HIF-2a inh
CCOC(=O)c1c(CN2CCCCC2)n(C)c2cc(Br)c(OC)cc12 | 4 | 7 | -8 | -4 | 35
COc1cc(Br)cc(/C=N/NC(=O)Cc2ccc(C(F)(F)F)cc2[N+](=O)[O-])c1O | -5 | 20 | 6 | 54* | 18
CCOc1ccc(CCN2C(=S)N([C@@H](CC(C)C)CN3CCCC3CN3C(=S)NC[C@@H]3Cc3ccc(O)cc3)C[C@@H]2Cc2ccc(O)cc2)cc1 (stereo partly drawn) | 40 | 86* | -7 | 87* | -48
C[C@@H]1NC(=O)N[C@@H]1CCCCCC(=O)O | -11 | 17 | -64* | 12 | 6
CCOC(=O)c1cc2c(=O)n3ccccc3nc2n(C)c1=NC(=O)c1c(-c2c(F)cccc2Cl)noc1C | -7 | 21 | 10 | 40 | 10
O=C1C=C(NCc2ccc(Cl)c(Cl)c2)CC1 | -3 | 12 | -1 | -3 | 18
Cc1c(C(=O)/C=C/c2ccccc2F)c2cc(O)ccc2n1C | -40 | -81 | 5 | -132 | -25
CCn1c(=O)c(C(=O)Nc2nc3ccccc3[nH]2)c(O)c2ccccc21 | 89* | 82 | -90* | 22 | 32
O=C(Cn1cncc1-c1ccc([N+](=O)[O-])cc1)Nc1ccccc1F | -42 | -14 | 6 | -6 | 13
O=C(O)c1ccc(NC2=C/C(=N/S(=O)(=O)c3cccs3)c3ccccc3C2=O)cc1 | 87* | 18 | -21 | -4 | 13
CN1c2ccccc2C(C)(C)[C@]12C=Cc1cc(O)ccc1O2 | 5 | 87* | 10 | 23 | 24
O=C(Nc1cccc(Cl)c1)c1ccc2ncsc2c1 | 3 | -58 | 0 | -203 | -201
O=C1NC[C@H](c2ccccc2)OC(=O)[C@H](Cc2ccc(F)cc2)C/C=C\C[C@H]1CC(=O)N(CCO)Cc1ccccc1 | 102* | 16 | -86* | 54* | -14
O=C(c1cccc(NS(=O)(=O)c2ccccc2)c1)N1CCCC1 | -18 | -3 | 12 | -1 | 10
CCCCN(C(C)=O)c1ccc2c(c1)C1CC2CCN1C(=O)OCc1ccccc1 (stereo not drawn) | 9 | 90* | -17 | 10 | 1
CC(C)(CO)NCc1c(OCc2ccc(Cl)cc2)ccc2ccccc12 | 11 | 17 | -1 | 54* | -54
Cc1ccc(Nc2nc3c(c(=O)[nH]2)CCCC3)cc1 | -5 | -31 | 4 | -176 | -259
Cc1c(N/N=C(\C#N)C(=O)c2ccc(Cl)cc2)c(=O)n(-c2ccccc2)n1C | 12 | 90* | 7 | 43 | 26
Cc1ccc(NC2=Nc3ccccc3N3C2=Nc2c(c(C)nn2-c2ccccc2)C3c2ccc(O)c(O)c2)cc1 (stereo not drawn) | -36 | 34 | 16 | 88* | 15
CCCNC(=O)[C@H](C)NC(=O)c1ccc(Br)cc1 | 3 | 21 | 7 | 10 | 16
COc1ccc2nc(-c3ccccc3)cc(C(=O)OCC(=O)N3CC(C)OC(C)C3)c2c1 (stereo not drawn) | -30 | -15 | 4 | -14 | -55
C[C@@H](C(=O)OCC(=O)Nc1cc(S(=O)(=O)N2CCOCC2)ccc1Cl)N1C(=O)C2CCCCC2C1=O (stereo partly drawn) | 11 | 8 | 4 | 2 | 5
COc1ccc(-c2cc(CNc3nc(NC(C)C)nc4cc(-c5ccccc5)sc34)on2)cc1 | -28 | 71 | -20 | 78* | -23
O=C(Nc1nc(-c2ccccn2)cs1)c1ccc([N+](=O)[O-])o1 | 10 | 88* | 6 | 46 | -17
CCOc1ccc(-c2[nH]ncc2Oc2ccccc2OC)c(O)c1 | 2 | 0 | 0 | 11 | -1
CCN(CC)c1ccc2cc(NC(=O)CCC(=O)O)c(=O)oc2c1 | -10 | 61 | -5 | 44 | 84*
Cc1[nH]c2ccccc2c1C(=O)C(C)OC(=O)C1CCC1 (stereo not drawn) | -4 | 9 | 0 | -5 | 3
CSCC[C@H](N)C(=O)NC[C@H]1CC[C@H](C(=O)N[C@@H](Cc2ccccc2)C(=O)O)CC1 | 1 | 18 | 1 | -5 | 10
COc1ccc2nc(C)cc(Nc3ccc(N4CCN(C)CC4)cc3)c2c1 | -58 | -17 | -8 | 111* | -47
Cc1c(CC(=O)N[C@@H](CCCNC(N)=O)C(=O)O)c(=O)oc2cc3oc4c(c3cc12)CCCC4 | -5 | 1 | -19 | 12 | 6
